Shown are actives, neighbours in structure and some others; about 11% of the full set was active somewhere.
HP1b chromo inh – HP1-beta chromodomain-methylated histone interaction inhibition | AlphaScreen HP1-beta / biotin-H3K9me3 peptide binding | Potency, µM (series often up to 114 µM), most hits filed as inhibitors | 0.56% of 390,000 active; note: nearly all actives have a fitted effect of over 70% in size
Target sequence (P83916 whole entry, looked up): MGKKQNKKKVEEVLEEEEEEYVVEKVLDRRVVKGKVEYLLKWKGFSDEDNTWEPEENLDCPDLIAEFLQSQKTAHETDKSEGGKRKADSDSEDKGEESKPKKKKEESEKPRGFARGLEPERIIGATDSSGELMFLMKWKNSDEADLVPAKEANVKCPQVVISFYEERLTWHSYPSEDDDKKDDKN
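HP1-beta protein (50 nM final) preincubated 30 min at room temperature with biotinylated H3(1-18)K9me3 peptide (50 nM) in PBS pH 7.4, 0.01% Tween-20, then compound added for 30 min. AlphaScreen streptavidin donor/nickel chelate acceptor beads (10 ug/mL final), 30 min dark, luminescence read.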
PI5P4K alpha inh – blocks human PI5P4K alpha kinase activity; PI5P4Kalpha enzyme, ADP-Glo luminescence, 60 min; stronger effect = lower value; P48426; AID 652105; 1.2% of 330,000 active; max response, %; active = max response of -50% or lower; inconclusive = between -30% and -50%; inactive = -30% or higher; note: value at the top dose of about 77 µM
Target sequence (P48426 whole entry, looked up): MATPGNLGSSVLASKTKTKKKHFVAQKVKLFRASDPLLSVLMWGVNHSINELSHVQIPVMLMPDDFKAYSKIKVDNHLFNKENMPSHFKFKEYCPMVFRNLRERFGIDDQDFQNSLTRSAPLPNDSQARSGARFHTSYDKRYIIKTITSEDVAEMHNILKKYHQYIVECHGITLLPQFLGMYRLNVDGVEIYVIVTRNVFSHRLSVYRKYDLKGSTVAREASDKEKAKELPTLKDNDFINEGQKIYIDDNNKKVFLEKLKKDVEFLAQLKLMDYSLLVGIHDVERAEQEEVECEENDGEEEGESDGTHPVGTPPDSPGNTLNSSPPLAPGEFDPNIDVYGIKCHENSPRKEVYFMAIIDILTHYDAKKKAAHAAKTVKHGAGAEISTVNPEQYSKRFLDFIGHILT
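ADP-Glo luminescence end-point read after a 60 min room-temperature kinase reaction of PI5P4Kalpha plus substrate, initiated with ATP at 5 microM final. Buffer: 0.038 M HEPES pH 7.4, EGTA, 0.1% CHAPS, 5% DMSO.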
JMJD2A Tudor – inhibitors of human JMJD2A Tudor domain | Potency, µM (top dose mostly 114 µM), hits mostly inhibitors | 4.4% of 390,000 active | AlphaScreen JMJD2A-Tudor / H3K4me3 peptide binding; note: nearly all actives have a fitted effect of over 50% in size
G9a block – G9a (human) methyltransferase inhibition. Q96KQ7. G9a H3K9 monomethylation, AlphaScreen, 2 h. Potency, µM (highest dose often 102 µM), actives largely listed as inhibitors. 8.8% of 350,000 active; note: nearly all actives have a fitted effect of over 75% in size
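AlphaScreen read-out: biotin-H3K9 peptide (500 nM) methylation by 20 nM enzyme with 20 uM SAM, 2 h at room temperature after 15 min compound preincubation; anti-monomethyl H3K9 antibody plus donor/acceptor beads, 10 min dark.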
L3MBTL1 block – inhibitors of human L3MBTL1. AlphaScreen L3MBTL1–H3K9me1 peptide binding. Potency, µM (titrated, usually from 57.1 µM), actives largely listed as inhibitors. 0.66% of 230,000 active; note: nearly all actives have a fitted effect of over 60% in size
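First, the protein-peptide complex forms for 30 min at room temperature (L3MBTL1 50 nM, biotinylated H3K9me1 peptide 75 nM). Next, compounds are pin-transferred and incubated 30 min. Finally, AlphaScreen beads are added and read after 30 min.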
BAZ2B block – BAZ2B (human) inhibition | 4.4% of 360,000 active | Q9UIF8 | AID 504333 | AlphaScreen BAZ2B-H3K14Ac peptide displacement | Potency, µM (doses to about 114 µM), usual class: inhibitors; note: nearly all actives have a fitted effect of over 60% in size
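Multi-concentration screen (max 110 uM) measuring displacement of acetylated histone H3 peptide from BAZ2B by AlphaScreen, using 50 nM protein, 50 nM peptide and 10 ug/mL streptavidin donor plus Ni-chelate acceptor beads.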
Numbers stand for hits; [ ] = dose if it differs, or a comment. Unless noted, calls come from the whole dose curve; as a rule, active = well fitted inhibition curve with a large enough effect; inconclusive = small, poorly fitted or top-dose-only effect; inactive = no such curve, though single readings can be large or run the other way.

Results for COc1ccccc1NC(=O)c1cc2c(=O)n(Cc3cccs3)ccc2nc1C ?
HP1b chromo inh: inactive; JMJD2A Tudor: inactive; G9a block: inactive; BAZ2B block: inactive

What do the screens show for `CCOCCCNCC(=O)Nc1cc(S(=O)(=O)N2CCOCC2)ccc1N1CCOCC1`?
HP1b chromo inh: inactive; PI5P4K alpha inh: inactive; JMJD2A Tudor: inactive; L3MBTL1 block: inactive

What do the screens show for `C=CCn1c(-c2cccn(Cc3ccc(Cl)cc3Cl)c2=O)n[nH]c1=S`?
HP1b chromo inh: inactive; JMJD2A Tudor: 56.2µM; G9a block: 2.82µM; L3MBTL1 block: inactive; BAZ2B block: inactive

What do the screens show for `CN(C(=O)CSc1nc2c(c(=O)[nH]1)CCCC2)c1ccccc1`?
HP1b chromo inh: inactive; JMJD2A Tudor: inactive; G9a block: inconclusive; BAZ2B block: inactive

Results for CCCOC(=O)Nc1ccc(N2CCCCC2)cc1 ?
HP1b chromo inh: inactive; JMJD2A Tudor: inconclusive; G9a block: 8.91µM; BAZ2B block: 70.8µM

Results for COc1ccc(C2=NN(c3ccccc3)C(=O)/C2=C\c2ccc(O)c(OC)c2)cc1 ?
HP1b chromo inh: 16µM; PI5P4K alpha inh: inactive; JMJD2A Tudor: 16µM; G9a block: 16µM; BAZ2B block: 25µM

How did O=C(O)C1OC(Oc2c(-c3ccc(O)c(O)c3)oc3cc(O)cc(O)c3c2=O)C(O)C(O)C1O (stereo not drawn) do in these assays?
HP1b chromo inh: inconclusive; PI5P4K alpha inh: inconclusive; JMJD2A Tudor: 31.6µM; G9a block: 31.6µM; L3MBTL1 block: inconclusive; BAZ2B block: 35.5µM

How did CNc1nc(C#N)nc(Nc2ccccc2)n1 do in these assays?
JMJD2A Tudor: inactive

What do the screens show for `CC(C)c1ccccc1NCC(=O)N1CCN(Cc2ccccc2)CC1`?
HP1b chromo inh: inactive; PI5P4K alpha inh: inactive; JMJD2A Tudor: inactive; G9a block: 50µM; BAZ2B block: inactive

Results for Cc1cc(C)c(NC(=O)CSc2nnc(-c3ccncc3)n2Cc2ccco2)c(Cl)c1 ?
HP1b chromo inh: inactive; PI5P4K alpha inh: inactive; JMJD2A Tudor: inactive; G9a block: 50.1µM; L3MBTL1 block: inactive; BAZ2B block: inactive

Results for CC(C)C[C@@]12C(=O)N(c3cccc(Cl)c3)C(=O)N1[C@H](c1ccc(Br)cc1)[C@@H]1C(=O)N(C(C)(C)C)C(=O)[C@@H]12 ?
HP1b chromo inh: inactive; PI5P4K alpha inh: inactive; JMJD2A Tudor: inactive; G9a block: inactive[12.7 µM]; L3MBTL1 block: inactive; BAZ2B block: inactive

What do the screens show for `O=C(CSc1nncn2c1cc1occc12)Nc1ccccc1C(F)(F)F`?
HP1b chromo inh: inactive; JMJD2A Tudor: inactive; G9a block: inactive; BAZ2B block: inactive

What do the screens show for `O=C(Nc1ccc(S(=O)(=O)N2CCCc3ccccc32)cc1)C1CCCO1` (stereo not drawn)?
HP1b chromo inh: inactive; JMJD2A Tudor: inactive; G9a block: 44.7µM; L3MBTL1 block: inactive; BAZ2B block: inactive

What do the screens show for `COc1ccccc1Nc1nc(N)nc(CCl)n1`?
HP1b chromo inh: inactive; PI5P4K alpha inh: inactive; JMJD2A Tudor: inactive; L3MBTL1 block: inactive; BAZ2B block: inactive

What do the screens show for `Cc1ccc(NC(=O)CSc2nnc(-c3ccco3)o2)cc1`?
HP1b chromo inh: inactive; PI5P4K alpha inh: inactive; JMJD2A Tudor: inactive; G9a block: inactive; BAZ2B block: inactive

Results for Cc1ccc(NC(=O)CSc2ncccc2C(=O)Oc2cccc([N+](=O)[O-])c2)cc1Cl ?
HP1b chromo inh: inactive; PI5P4K alpha inh: inactive; JMJD2A Tudor: inactive; G9a block: 50µM; L3MBTL1 block: inactive; BAZ2B block: inactive

How did CCCCc1nc2ccn(CC(=O)N(C)C)c(=O)c2n1Cc1ccc(-c2ccccc2-c2nn[nH]n2)cc1 do in these assays?
G9a block: inactive

Results for O=c1c2ccccc2nc(COc2ccccc2)n1/N=C/c1ccc(O)c(O)c1 ?
HP1b chromo inh: inactive; PI5P4K alpha inh: inactive; JMJD2A Tudor: inconclusive; G9a block: 3.16µM; BAZ2B block: 44.7µM

What do the screens show for `COc1ccc(OC)c(-c2noc(N3CCN(c4ccc(Cl)cc4)CC3)n2)c1`?
HP1b chromo inh: inactive; JMJD2A Tudor: inconclusive; G9a block: inactive; BAZ2B block: inactive

What do the screens show for `COc1ccc(N2C[C@H](CSC)[C@@H](CC(=O)Nc3ccccc3)C2=O)cc1`?
PI5P4K alpha inh: inactive

What do the screens show for `O=C(O)CNCC1COc2ccccc2O1` (stereo not drawn)?
HP1b chromo inh: inactive; JMJD2A Tudor: 3.98µM; G9a block: 17.8µM; L3MBTL1 block: inactive; BAZ2B block: inconclusive

Results for O=C(Oc1ccc(Cl)cc1)c1ccc(N2CCOCC2)c([N+](=O)[O-])c1 ?
HP1b chromo inh: inactive; PI5P4K alpha inh: inactive; JMJD2A Tudor: inconclusive; G9a block: inconclusive; L3MBTL1 block: inactive; BAZ2B block: inconclusive

How did COc1ccc(C(=O)COC(=O)C(C)N2C(=O)C3C4CCC(C4)C3C2=O)cc1 (stereo not drawn) do in these assays?
HP1b chromo inh: inactive; PI5P4K alpha inh: inactive; JMJD2A Tudor: inactive; G9a block: inactive[12.7 µM]; BAZ2B block: inactive

Results for Brc1ccc(NC(c2ccccc2)c2ccncc2)cc1 (stereo not drawn) ?
HP1b chromo inh: inactive; PI5P4K alpha inh: inactive; JMJD2A Tudor: 56.2µM; G9a block: inconclusive; BAZ2B block: 70.8µM

What do the screens show for `CN(C)c1ccc(CN(C(=O)/C=C/c2ccco2)C2CCS(=O)(=O)C2)cc1` (stereo not drawn)?
HP1b chromo inh: inactive; PI5P4K alpha inh: inactive; JMJD2A Tudor: inconclusive; L3MBTL1 block: inactive; BAZ2B block: inconclusive

What do the screens show for `CCN(CCNC(=O)CN(C)S(=O)(=O)c1cccc2nsnc12)c1ccccc1`?
HP1b chromo inh: inactive; JMJD2A Tudor: inconclusive; G9a block: 40µM; BAZ2B block: inconclusive

Results for CCc1ccccc1NC(=O)Nc1cccs1 ?
HP1b chromo inh: inactive; PI5P4K alpha inh: inactive; JMJD2A Tudor: inactive; G9a block: 50.1µM; BAZ2B block: inactive

What do the screens show for `COc1ccc(C(c2oc(CO)cc(=O)c2O)c2oc(CO)cc(=O)c2O)cc1OC`?
HP1b chromo inh: inactive; PI5P4K alpha inh: inactive; JMJD2A Tudor: inconclusive; G9a block: 20µM; BAZ2B block: 50.1µM

What do the screens show for `COc1cc(C(C2C(=O)CC(C)(C)CC2=O)C2C(=O)CC(C)(C)CC2=O)cc(OC)c1OC`?
HP1b chromo inh: inactive; PI5P4K alpha inh: inactive; JMJD2A Tudor: inactive; G9a block: 45µM; BAZ2B block: inactive

Results for C#CCOCCOCCOCCNc1nc(N2CCN(C(=O)[C@H](C)n3cc(CCC(=O)O)nn3)CC2)nc(N2CCN(C(=O)[C@H](Cc3ccc(O)cc3)n3cc(CCO)nn3)CC2)n1 ?
HP1b chromo inh: inactive; PI5P4K alpha inh: inactive; JMJD2A Tudor: inactive

Results for Cc1cc(C)c2c(n1)SCCN2C(=O)Nc1ccc(C(=O)Nc2ccc(C(C)C)cc2)cc1 ?
HP1b chromo inh: inactive; JMJD2A Tudor: inactive; G9a block: inactive; BAZ2B block: inactive
